Measured values published in PubChem BioAssay AID1159580 (chemical genetic matrix, 2015).
“And” between values parts separate entries of the source, which are not always exact repeats. Equal values may be shown once. Among all 5,500 compounds or so, about 2,000 (36%) were called active. Inconclusive results (about 18%) are left out. Cut-off read from the data, not from the text of the source: active = normalized growth mostly below about 0.91 (no sharp cut-off); inconclusive = no clear call, values can overlap the other calls; inactive = mostly above about 0.92. This is one part of the list.

Assay: chemical genetic growth profiling, strain panel (AID 1159580);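 note: tested at 20 µM; growth read once vehicle control cultures reached saturation at 30 °C; 1 = growth at the plate median or of vehicle wells; lower values mean less growth of the strain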
Conditions: S. cerevisiae deletion strains, growth OD

Measured: normalized growth

Cc1cc(O)cc(C)c1Cl
active: locus YAL026C, strain drs2, stronger effect = lower value 0.831 | locus YBL061C, strain skt5, stronger effect = lower value 0.914 | locus YBR009C, strain hhf1, stronger effect = lower value 0.873 | locus YBR023C, strain chs3, stronger effect = lower value 0.899 | locus YBR279W, strain paf1, stronger effect = lower value 0.899 | locus YCL011C, strain gbp2, stronger effect = lower value 0.906 | locus YCL016C, strain dcc1, stronger effect = lower value 0.892 | locus YCL061C, strain MRC1, stronger effect = lower value 0.916 | locus YCR088W, strain abp1, stronger effect = lower value 0.891 | locus YDR137W, strain rgp1, stronger effect = lower value 0.41 | locus YDR159W, strain sac3, stronger effect = lower value 0.588 | locus YDR195W, strain ref2 1.35 [resistant] | locus YDR335W, strain msn5, stronger effect = lower value 0.898 | locus YDR392W, strain spt3, stronger effect = lower value 0.653 | locus YEL061C, strain CIN8 (second series), stronger effect = lower value 0.898 | locus YER015W, strain faa2, stronger effect = lower value 0.839 | locus YER016W, strain bim1, stronger effect = lower value 0.874 | locus YER111C, strain swi4, stronger effect = lower value 0.905 | locus YER155C, strain BEM2 (second series), stronger effect = lower value 0.603 | locus YGL078C, strain dbp3, stronger effect = lower value 0.919 | locus YGL253W, strain hxk2, stronger effect = lower value 0.895 | locus YHR027C, strain rpn1, stronger effect = lower value 0.838 | locus YHR142W, strain chs7, stronger effect = lower value 0.77 | locus YJL164C, strain tpk1, stronger effect = lower value 0.887 | locus YJL166W, strain qcr8, stronger effect = lower value 0.849
inactive: locus YAL021C, strain ccr4, stronger effect = lower value 0.918 | locus YAL030W, strain snc1, stronger effect = lower value 0.961 | locus YBR021W, strain FUR4, stronger effect = lower value 1.04 | locus YBR171W, strain sec66, stronger effect = lower value 0.912 | locus YBR229C, strain ROT2, stronger effect = lower value 0.993 | locus YBR231C, strain swc5, stronger effect = lower value 0.945 | locus YCL029C, strain bik1, stronger effect = lower value 0.981 | locus YCL069W, strain vba3, stronger effect = lower value 0.929 | locus YDL005C, strain med2, stronger effect = lower value 1.02 | locus YDL035C, strain GPR1, stronger effect = lower value 0.942 | locus YDL040C, strain nat1, stronger effect = lower value 0.968 | locus YDL074C, strain BRE1, stronger effect = lower value 0.968 | locus YDL101C, strain DUN1, stronger effect = lower value 1.01 | locus YDL185W, strain tfp1, stronger effect = lower value 0.988 | locus YDL192W, strain arf1, stronger effect = lower value 1.02 | locus YDR001C, strain nth1, stronger effect = lower value 0.951 | locus YDR069C, strain doa4, stronger effect = lower value 0.992 | locus YDR101C, strain arx1, stronger effect = lower value 0.928 | locus YDR150W, strain NUM1, stronger effect = lower value 0.998 | locus YDR162C, strain NBP2, stronger effect = lower value 0.957 | locus YDR297W, strain sur2, stronger effect = lower value 0.968 | locus YDR318W, strain mcm21, stronger effect = lower value 0.981 | locus YDR334W, strain swr1, stronger effect = lower value 0.957 | locus YDR388W, stronger effect = lower value 1 | locus YDR502C, strain sam2, stronger effect = lower value 0.949 | locus YEL003W, strain gim4, stronger effect = lower value 0.965 | locus YEL037C, strain rad23, stronger effect = lower value 0.953 | locus YEL061C, strain CIN8, stronger effect = lower value 0.988 | locus YER110C, stronger effect = lower value 1 | locus YER155C, strain BEM2, stronger effect = lower value 0.992 | locus YER167W, strain BCK2, stronger effect = lower value 0.975 | locus YFR010W, strain ubp6, stronger effect = lower value 0.93 | locus YGL086W, strain mad1, stronger effect = lower value 0.945 | locus YGL167C, strain pmr1, stronger effect = lower value 0.999 | locus YGL173C, strain kem1, stronger effect = lower value 0.927 | locus YGL227W, strain vid30, stronger effect = lower value 0.949 | locus YGL240W, strain doc1, stronger effect = lower value 0.978 | locus YGL248W, strain PDE1, stronger effect = lower value 0.999 | locus YGR078C, strain PAC10, stronger effect = lower value 0.974 | locus YGR135W, strain pre9, stronger effect = lower value 0.994 | locus YGR252W, strain gcn5, stronger effect = lower value 0.979 | locus YHR013C, strain ard1, stronger effect = lower value 0.97 | locus YHR030C, strain SLT2, stronger effect = lower value 0.995 and 0.921 | locus YHR079C, strain IRE1 (second series), stronger effect = lower value 0.996 | locus YHR079C, strain IRE1, stronger effect = lower value 0.929 | locus YHR094C, strain hxt1, stronger effect = lower value 1 | locus YHR129C, strain ARP1, stronger effect = lower value 0.998 | locus YHR200W, strain rpn10, stronger effect = lower value 0.984 | locus YIL066C, strain RNR3, stronger effect = lower value 0.981 | locus YIL073C, strain SPO22, stronger effect = lower value 1.04 | locus YIL125W, strain kgd1, stronger effect = lower value 0.993 | locus YIR030C, strain dcg1, stronger effect = lower value 0.998 | locus YJL092W, strain hpr5, stronger effect = lower value 0.923 | locus YJL095W, strain BCK1 (second series), stronger effect = lower value 0.951 | locus YJL095W, strain BCK1, stronger effect = lower value 0.986 and 0.94 | locus YJL115W, strain asf1, stronger effect = lower value 0.997 | locus YJL129C, strain trk1, stronger effect = lower value 0.899 | locus YJL134W, strain LCB3, stronger effect = lower value 0.998 | locus YJL154C, strain vps35, stronger effect = lower value 0.96 | locus YJL168C, strain set2, stronger effect = lower value 1 | locus YJL187C, strain SWE1 (second series), stronger effect = lower value 1 | locus YJR043C, strain POL32, stronger effect = lower value 0.96 | locus YJR066W, strain TOR1, stronger effect = lower value 0.955
